Experimental data published in PubChem BioAssay (Tox21).
Where “and” joins values, the source holds several entries; their conditions need not be identical. Identical values can stand only once. Inconclusive results are not listed. Entries that show only a call come without a potency. A structure can be active in one record and inactive in another. Calls of active or inactive are those of the source. Calls come from the whole dose curve; as a rule, active = well fitted activation curve with a large enough effect in the repeat runs; inconclusive = weak or mixed curves; inactive = flat fitted curve, though single readings scatter.

test: A CellTox Green Cytotoxicity Assay to monitor cytotoxicity in HEK293 cells - 40 hour (AID 1224871); conditions: CellTox Green fluorescence; series mostly up to 76.8 µM; cytotoxicity increase: at the top concentration; note: nearly all actives have a fitted effect of over 45% in size
Description: National Center for Advancing Translational Sciences [NCATS]
NIH Chemical Genomics Center [NCGC]
U.S. Environmental Protection Agency [EPA]
National Institutes of Environmental Health Sciences [NIEHS]
National Toxicology Program [NTP]
Cell-based models are critical for drug discovery. Determining the natural cytotoxic effects resulting from test compounds is an essential research activity. A CellTox Green Cytotoxicity Assay to monitor cytotoxicity in real time of continues cell culture during 40 hours of the compound treatment was used to screen Tox21 10K library compounds in Hek293 cells. CellTox Green Cytotoxicity Assay is a nonlytic, homogeneous, biofluorescent method to measure cytotoxicity in cell culture after experimental manipulation. The assay system uses a proprietary asymmetric cyanine dye that is excluded from viable cells but preferentially stains the dead cell's DNA. […] Viable cells produce no appreciable increases in fluorescence. Therefore, the fluorescence signal produced by the binding interaction with dead cell DNA is proportional to cytotoxicity.
The mixture of Hek293 cell suspension and reagents were dispensed at 600cells/6 ul/well in 1536-well tissue culture treated black solid bottom plates using a Multidrop dispenser. After the assay plates were incubated at a 37 C/5% CO2 incubator for 5 hours, 23 nL of compounds dissolved in DMSO, positive and negative controls was transferred to the assay plate by a pintool work station. The plates were incubated at 37 C for 40 hours. The fluorescence intensity were measured at 0h, 8h, 16h, 24h, 32h and 40h time points using ViewLux plate reader during compound treatment.
Potency is the fitted concentration of half-maximal effect.

Compound | Potency | cytotoxicity increase
COc1ccc2nc(N)sc2c1 | inactive | 
c1ccc2cc3ccccc3cc2c1 | inactive | 
C=CCCCCCCCCCC | inactive | 
FC(F)(F)C(Cl)Br (stereo not given) | inactive | 
CC/C(=C(/CC)c1ccc(O)cc1)c1ccc(O)cc1 | inactive | 
C=C[C@H]1CN2CC[C@H]1C[C@@H]2[C@@H](O)c1ccnc2ccc(OC)cc12 | inactive | 
CC(=O)[C@@]1(O)CC[C@H]2[C@@H]3C[C@H](C)C4=CC(=O)C=C[C@]4(C)[C@@]3(F)[C@@H](O)C[C@@]21C | inactive | 
c1ccc2c(c1)ccc1cc3c(ccc4ccccc43)cc12 | inactive | 
CC(C)[N+](C)(CCOC(=O)C1c2ccccc2Oc2ccccc21)C(C)C | inactive | 
O=C(O)c1ccc(O)cc1 | inactive | 
CC1(C)OC(=O)NC1=O | inactive | 
COc1ccc(C(=O)c2ccccc2O)c(O)c1 | 34.6 µM (active) | 
CC(=O)Nc1ccc2c(c1)Cc1cc(NC(C)=O)ccc1-2 | inactive | 
CCCCCCCCCCCCO | 4.84 µM (active) | 
NCCOCCO | inactive | 
O=[Se](O)O | 30.9 µM (active) | -7.57% [at 15.8 µM] (inactive)
CCCCCC=O | inactive | 
ClC/C=C/CCl | inactive | 
CCCCCCCCCCC(CO)CCCCCCCC (stereo not given) | inactive | 
CCCCCC1C(=O)CCC1CC(=O)OC (stereo not given) | inactive | 

Compound | Potency | cytotoxicity increase
COc1cc([C@H]2Oc3cc([C@H]4Oc5cc(O)cc(O)c5C(=O)[C@@H]4O)ccc3O[C@@H]2CO)ccc1O | inactive and 16.9 µM (active) | 
COCCOCCOCCO | inactive | 
Cc1ccc(N)c([N+](=O)[O-])c1 | inactive | 
Clc1ccc(Sc2cc(Cl)c(Cl)cc2Cl)cc1 | inactive | 
Cc1ccc2c(c1)C(=O)OC2=O | inactive | 
CC(=O)O[C@]1(C(C)=O)CC[C@H]2[C@@H]3C=C(C)C4=CC(=O)CC[C@]4(C)[C@H]3CC[C@@]21C | inactive | 
CNC[C@H](O)c1ccc(O)c(O)c1 | inactive | 
CCCCCCCC/C=C\CCCCCCCC(=O)O | inactive | 
Cc1ccc(C)c(O)c1 | inactive | 
CCc1cccc2c3c([nH]c12)C(CC)(CC(=O)O)OCC3 (stereo not given) | inactive | 
Cc1ccc(C(C)(C)C)c(O)c1 | 23.8 µM (active) and 24.5 µM (active) | 
CC1(C)O[C@@H]2C[C@H]3[C@@H]4C[C@H](F)C5=CC(=O)C=C[C@]5(C)[C@@]4(F)[C@@H](O)C[C@]3(C)[C@]2(C(=O)CO)O1 | inactive | 
NCCN | inactive | 
OC[C@@H](O)[C@@H](O[C@@H]1O[C@H](CO)[C@H](O)[C@H](O)[C@H]1O)[C@H](O)[C@@H](O)CO | inactive | 
Cc1cccc(Nc2ccccc2C(=O)O)c1C | inactive | 
CCC/C=C/C=O | inactive | 
CN(C)C |  | -9.81% (inactive)
Nc1ccc(N)c(Cl)c1 | inactive and 38.9 µM (active) | 
Cc1ccc(/C(=C\CN2CCCC2)c2ccccn2)cc1 | inactive | 
